# Source: PubChem
# NPC1 prom act: qHTS Assay for NPC1 Promoter Activators | Huh7 NPC1 promoter luciferase reporter, 24 h | Potency, µM (top dose mostly 9.22 µM), for the others: at the highest dose activation, actives largely listed as activators | hit rate 2.4% among 320,000; also: % of control where 0% means no effect; nearly all actives have a fitted effect of over 60% in size
#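 Luciferase expression driven by the NPC1 promoter was measured in stably transfected Huh7 cells after a 24 h compound incubation, using a luciferase reagent and a luminescence read.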
# ELG1 genotox: qHTS screen for small molecules that induce genotoxicity in human embryonic kidney (HEK293T) cells expressing luciferase-tagged ELG1; HEK293T ELG1-luciferase reporter, luminescence, 16 h; Potency, µM (series often up to 46 µM), for the others: top-dose activity change, positive = activation, hits mostly activators; hit rate 1.3% among 330,000; AID 504466, 2011; also: % of control where 0% means no effect; nearly all actives have a fitted effect of over 60% in size
#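 Cells (2,000/well) expressing the ELG1-luciferase fusion are dosed by pin tool and kept 16 hr at 37 °C, 5% CO2. Signal comes from ONE-Glo luciferase reagent after 30 min at room temperature.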
# Rab9 prom act: qHTS Assay for Rab9 Promoter Activators; Huh7 Rab9 promoter-luciferase reporter, luminescence, 24 h; Potency, µM (series often up to 9.22 µM), for the others: at the highest dose activation, negative = inhibition, hits mostly activators; hit rate 2.8% among 320,000; AID 485297, 2010; also: % of control where 0% means no effect; nearly all actives have a fitted effect of over 60% in size
#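 Cell-based reporter: Huh7 stable for Rab9 promoter-driven luciferase, plated in reduced-serum medium with 10% FBS at 1500 cells/well, compound-treated 24 h at 37 °C, luminescence read after 10 min reagent.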
# SMN2 splice up: qHTS Assay for Enhancers of SMN2 Splice Variant Expression; HEK293 SMN2-luciferase splicing reporter, luminescence, 30-36 h; Potency, µM (series often up to 46.1 µM), inactives show top-dose activity change, positive = activation, actives largely listed as activators; AID 1458, 2008; hit rate 2.8% among 210,000; also: % of control where 0% means no effect; nearly all actives have a fitted effect of over 55% in size
#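 HEK293 cells carry an SMN2 […]–luciferase reporter in which exon 7 inclusion puts luciferase in frame. Cells were plated 10-12 h before compound addition, then incubated 30-36 h at 37C. ONE-Glo luminescence was read; sodium butyrate at 4.5 mM final served as control.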
# FLuc counter: qHTS profiling assay for firefly luciferase inhibitor/activator using purifed enzyme and Km concentrations of substrates (counterscreen for miR-21 project); Potency, µM (titrated, usually from 57.5 µM), without a hit: top-dose activity change, negative = inhibition, hits mostly inhibitors; Luciferin 4-monooxygenase (Photinus pyralis), P08659; purified FLuc, Km substrates, luminescence inhibition; hit rate 6.9% among 360,000;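 also: plate controls were vehicle for no effect and reference inhibitor for full effect; nearly all actives have a fitted effect of over 55% in size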
# Target sequence (P08659 whole entry, looked up): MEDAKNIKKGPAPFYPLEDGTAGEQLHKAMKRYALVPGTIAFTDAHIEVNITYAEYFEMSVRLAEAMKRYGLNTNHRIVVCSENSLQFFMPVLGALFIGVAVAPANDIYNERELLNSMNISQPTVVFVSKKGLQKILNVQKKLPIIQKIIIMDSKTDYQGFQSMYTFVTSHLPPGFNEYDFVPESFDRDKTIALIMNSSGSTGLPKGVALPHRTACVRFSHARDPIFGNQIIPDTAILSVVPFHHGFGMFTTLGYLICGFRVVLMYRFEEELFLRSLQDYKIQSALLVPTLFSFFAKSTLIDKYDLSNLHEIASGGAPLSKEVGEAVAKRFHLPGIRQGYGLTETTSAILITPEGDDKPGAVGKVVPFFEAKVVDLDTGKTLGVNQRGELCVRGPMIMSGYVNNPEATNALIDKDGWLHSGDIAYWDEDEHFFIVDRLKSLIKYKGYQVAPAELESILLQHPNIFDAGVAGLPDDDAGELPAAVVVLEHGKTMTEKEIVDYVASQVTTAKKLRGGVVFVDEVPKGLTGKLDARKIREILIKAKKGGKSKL
#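 Purified P. pyralis luciferase, 10 nM final, with Km-level 10 uM D-luciferin and 10 uM ATP in 50 mM Tris acetate pH 7.5, 10 mM Mg acetate, 0.01% Tween-20, 0.05% BSA; 6-point qHTS titration about 60 µM downward; luminescence read.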
# Luc counter: Counterscreen for Luciferase (Kinase-Glo TM) Inhibition | Luciferin 4-monooxygenase (Photuris pensylvanica), Q27757 | Kinase-Glo luciferase, ATP luminescence, 8 min | Potency, µM (top dose mostly 38.3 µM), inactives show top-dose activity change, negative = inhibition, actives largely listed as inhibitors | hit rate 0.28% among 200,000 | AID 1379, 2008; also: % is scaled to controls: 0 for no effect and ±100 for the full control effect; nearly all actives have a fitted effect of over 60% in size
#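 Kinase-Glo luciferase light output from ATP and luciferin was measured with 10 uM ATP, within the enzyme's linear range. Buffer: 50 mM imidazole pH 7.2, 50 mM KCl, 7 mM MgCl2, 0.01% Tween 20, 0.05% BSA; luminescence read after 8 min at ambient temperature.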
# Active calls of the source: *; ? = inconclusive; · = no result shown; [ ] = dose if it differs, or a comment. A selection: hits, their analogues and other compounds. The true share with any hit is near 7.3%. Calls follow the shape of the dose curve; as a rule, active = well fitted curve in the direction sought with a large enough effect; inconclusive = small, poorly fitted or top-dose-only effect, or another doubt; inactive = no such curve, though single readings can be large; an effect the other way counts as inactive or inconclusive. Potency is read from the fitted curve at half-maximal effect.
SMILES,NPC1 prom act,ELG1 genotox,Rab9 prom act,SMN2 splice up,FLuc counter,Luc counter
CC1(C)CC(=O)/C(=N/Nc2ccc(Cl)cc2)CO1,1.8µM*,?,1.8µM*,·,6.7µM*,·
O=C(/C=C/Nc1ccccc1Oc1ccccc1)c1ccco1,2%,0%,-4%,-1%,-26%,0%
Cc1cc(C(=O)COC(=O)Cc2ccc(Br)cc2)c(C)n1C,1%,-1%,-1%,·,?,·
CCOc1ccc(N=C(C)c2ccccc2O)cc1,1%,0%,3%,3%,21µM*,0%
CCN(CC)c1ccc(CN2CCC(C(=O)NCc3ccc(C)cc3)CC2)cc1,0%,3%,12%,·,24µM*,-2%
Cc1cnc(NC(=O)CCN2C(=O)C3CCCCC3C2=O)s1 (configuration not stated),1%,0%,11%,20%,-1%,2%
CCOc1ccc(Nc2nc3ccccc3n3nnnc23)cc1,27%,?,4.5µM*,14%,?,0%
CC(/C=C1\SC(=Nc2cccnc2)NC1=O)=C\c1ccccc1,-26%,-7%,-15%,·,?,·
Cc1cc(C)c2nc(N3CCN(C(=O)c4ccco4)CC3)sc2c1,27%,5%,?,·,17µM*,·
COc1cc(/C=C2\CCC(C3CCCC3)C2=O)cc(OC)c1OC (configuration not stated),3%,3%,14%,·,?,·
CC(C)=CC(=O)Nc1nnc(-c2ccccc2)s1,2.2µM*,2.9µM*,1.4µM*,11µM*,?,0%
Nc1nonc1C(=O)OCC(=O)c1ccc(Cl)cc1,-3%,0%,-3%,-11%,2%,4%
CC1(C(=O)NC2CCCCC2)Cc2ccccc2C(=O)N1Cc1ccc(Cl)cc1 (configuration not stated),·,·,·,-17%,2%,·
Cc1ccc(C)c(NC(=O)c2ccc3ccccc3n2)c1,4µM*,?,2µM*,14µM*,0.85µM*,-18%
Cc1c(I)c(=O)n(-c2ccccc2)n1C,·,·,·,·,·,3%[39.9 µM]
COc1ccc(/C=N/OC(=O)Nc2ccccc2OC)cc1,1%,?,?,16µM*,8.5µM*,-10%
CCCCN(C)c1ncnc2c1cnn2-c1cccc(Cl)c1,·,·,·,·,2.7µM*,·
Cc1cc(C)n(-c2nc(C(=O)O)cs2)n1,-3%,2%,-2%,9%,-15%,-1%
CCCOc1ccc(C(=O)CCC(=O)OCC(=O)Nc2ccc(OCC)cc2)cc1,-2%,3%,0%,·,-3%,·
COc1ccccc1OCC(=O)Nc1ncc(C)s1,1.6µM*,?,1.8µM*,·,2.4µM*,·
CCN(CC)C(=O)Oc1ccc2c(c1)O/C(=C\c1ccco1)C2=O,?,12%,?,·,3µM*,·
CCOc1ccc(NC(=O)Nc2cccc(C(=O)O)c2)cc1,?,-14%,0.089µM*,2µM*,0.027µM*,?
Cc1ccc(-c2cc(C(F)(F)F)n3nc(C(=O)Nc4sc5c(c4C#N)CCC(C)C5)cc3n2)cc1 (configuration not stated),·,·,·,1%,2%,·
CCOc1ccc(Cn2c(CNS(=O)(=O)c3ccc(Cl)s3)nc3cccnc32)cc1,·,·,·,·,-19%,·
O=C(Nc1cccnc1)c1cccc(-c2cc3ccccc3oc2=O)c1,18%,12%,-4%[1.84 µM],20%,?,-6%
SMILES,NPC1 prom act,ELG1 genotox,Rab9 prom act,SMN2 splice up,FLuc counter,Luc counter
COc1ccc(NC(=O)CSc2nc(-c3cccs3)cc(C(F)(F)F)n2)c(OC)c1,·,·,·,5%,-10%,·
CC(=O)c1ccc(NC(=O)c2ccc(N3CCCC3=O)cc2)cc1,1%,2%,-1%,·,-12%,·
O=C(c1cc2c(=O)n3ccccc3nc2s1)N1CCOCC1,2.8µM*,4.1µM*,3.2µM*,11µM*,19µM*,-1%
CCc1c(C)sc2c1CCN(C(=O)Nc1cc(C)ccc1OC)C2c1ccc(F)cc1 (configuration not stated),·,·,·,·,2%,·
Nc1c(-c2cccs2)cnc2c(-c3ccc(F)cc3)cnn12,0.45µM*,2.6µM*,0.35µM*,·,0.48µM*,·
CCc1ccc(-c2nc3ccc(Br)cc3c(C(=O)O)c2C)s1,-2%,-4%,1%,?,21µM*,·
Cc1csc(NC(=O)C2CCCO2)n1 (configuration not stated),-1%,1%,-2%,?,1%,-2%
O=C(Cn1cc(SCc2ccc(Cl)cc2)c2ccccc21)N1CCOCC1,22%,1%,30%,?,24µM*,-7%
O=C(Nc1nnc(SCc2ccccc2)s1)c1cccs1,24%,15µM*,21%,?,?,-8%
Oc1ccc(N=C/C=C/c2cccc(Br)c2)cc1-c1nc2ccccc2s1,?,?,?,76%,6µM*,-1%
O=C1c2ccccc2CC[C@H]1CNCCc1ccc(O)cc1,·,·,·,·,·,0%
COc1ccc(NC(=O)N2CCCC3(CCN(S(=O)(=O)c4ccccc4)CC3)C2)cc1,·,·,·,-7%,·,-2%
Cc1ccc(NC(=O)c2cc(C)nc3ccccc23)c(C)c1,-5%,-3%,0%,·,1%,·
O=c1[nH][nH]c(=O)c2c(NS(=O)(=O)c3ccccc3)cccc12,26%,?,29%,25%,19µM*,-2%
Cc1ccc(CSc2nnc(C)c(=O)[nH]2)cc1,-8%,11%,-2%,-6%,17µM*,0%
CCc1c(C)sc(NC(=O)c2ccco2)c1C#N,?,?,3.5µM*,·,17µM*,·
O=C(Nc1ccncc1)c1cccc(F)c1,0%,-9%,-1%,4%,2%,4%
